Screens deposited in PubChem by The Scripps Research Institute Molecular Screening Center.
TTR transcr act – activators of transthyretin transcription. SH-SY5Y TTR promoter Gaussia luciferase, luminescence; 100% = recombinant luciferase protein wells. activation, % at 16.7 µM. 92,000 compounds, 1.3% hits;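 active = activation above the mean of all tested compounds plus 3 SD, cut at about 9.5% in these data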;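 note: cells exposed to compounds for one day before reading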
HuH7 TTR inh – counter-screen for TTR activators: TTR transcription inhibitors in HuH7 cells. AID 1117279. shares compounds with TTR transcr act. HuH7 TTR promoter-Gaussia luciferase reporter, luminescence. inhibition, % at 16.7 µM. 1,100 compounds, 4% hits;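 active = average inhibition above the solvent-only control wells' mean plus 3 SD, cut at about 15% in these data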;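 note: inhibitors lower well luminescence so higher value means more inhibition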
TTR up confirm – confirmation of human transthyretin transcription activators; AID 1117280; activation, % at 16.7 µM; shares compounds with TTR transcr act; SHSY5Y TTR promoter Gaussia luciferase, luminescence; 100% = purified Lucia enzyme wells, no cells; 1,100 tested, under 10 active;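 active = mean activation above a set limit taken from the earlier primary screen, cut at about 11% in these data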
Hits are given with their value; - = inactive. This excerpt belongs to a sample that is enriched for hits.

SMILES | TTR transcr act | others
COc1ccc(CCN2C(=O)c3cccc4c(C(=O)N5CCCCC5)ccc(c34)C2=O)cc1OC | -
CCCNC(=O)c1csc(Nc2cccc3ccccc23)n1 | -
Cc1ccccc1C(=O)NCCNC(=O)c1cnccn1 | -
C[C@H]1C2CC(OC(=O)Nc3ccc(F)cc3)C(C2)[C@H]2CCCCN21 (stereo partly drawn) | -
Cc1ccc(C(=O)O/N=C(\c2ccccc2)c2cccnc2)cc1 | -
CC(C)N1CCCCC(NC(=O)COCc2ccccc2)C1=O (stereo not drawn) | -
COc1cccc(NC(=O)NC2CCCCN(Cc3ccc(C)cc3)C2=O)c1 (stereo not drawn) | -
COC(=O)c1cccc(Cn2ccc3ccc(-c4ccc5ccn(C(=O)c6cccc(OC)c6)c5c4)cc32)c1 | -
CCn1cc(S(=O)(=O)NC2CCCCC2)cn1 | -
CN(C)C=Nc1c(Br)cc(Br)c2nonc12 | -
COc1ccc(-c2cc(=O)oc3cc(OCC(C)=O)ccc23)cc1 | -
COc1cc(O)c(C(C)=O)c2c1C=CC(C)(C)O2 | -
CC(C)(N[C@@H](Cc1c[nH]c2ccccc12)C(=O)NCC(c1ccccc1)c1ccccc1)C(=O)NC1CCCCC1 | -
CCOc1ccc(-n2c(SCC(=O)Nc3ccc4c(c3)OCCO4)nc3c(c2=O)SCC3)cc1 | -
COc1ccccc1NC(=S)OCCN1CCCC12CCC(c1ccccc1)CC2 (stereo not drawn) | -
C[C@H]1[C@@H](NC(=O)C2CCC2)CC[C@@]23CCCN2C(=O)CCC[C@@H]13 | -
Cc1ccc(-c2cc(C(=O)N/N=C/C=C/c3ccccc3)n[nH]2)s1 | 13 | HuH7 TTR inh=-;TTR up confirm=-
Cc1ccccc1OCCn1c(S(=O)(=O)O)nc2c(N)ncnc21 | 9.9 | HuH7 TTR inh=-;TTR up confirm=-
O=c1c2ccccc2oc2ccc(NCCCn3ccnc3)cc12 | -
CCOc1ccc(OCC)c(NC(=O)C2CCCN(S(=O)(=O)c3ccc(C)cc3)C2)c1 (stereo not drawn) | -
COc1cc(C=O)ccc1OC(=O)Nc1ccccc1 | -
Fc1ccc(F)c(Cn2ccc3ccc(-c4ccc5ccn(Cc6cc(F)ccc6F)c5c4)cc32)c1 | -
Cc1ccc(C(=O)OCC(=O)NCc2cccs2)cc1 | 11.2 | HuH7 TTR inh=-;TTR up confirm=-
COc1c(NC=O)c2c(c([N+](=O)[O-])c1OC)C(=O)OC2 | -
COc1ccc(CNC(=O)CN(Cc2ccc(Cl)cc2)S(=O)(=O)c2ccccc2)cc1 | -
SMILES | TTR transcr act | others
O=C(Cc1ccc(Nc2nc3ccc(Br)cc3[nH]2)cc1)NCCc1cccs1 | -
O=C(Cc1n[nH]c(=O)c2ccccc12)Nc1ccc(-c2nnc3n2CCCCC3)cc1 | -
Cc1cccc(NC(=S)N2CCN(c3ccc(F)cc3)CC2)c1 | 10.6 | HuH7 TTR inh=-;TTR up confirm=-
COc1ccc(NC(=O)CCCNS(=O)(=O)c2ccc3[nH]c(=O)oc3c2)cc1OC | -
CC(C)(C)[C@H]1C=C(C(=O)O)O[C@@H](OCCCCO)C1 | -
CCCCCCCC(=O)N[C@H]1CC[C@@]23CCCN2C(=O)CCC[C@H]3[C@H]1CCC | -
Cc1cccnc1NC(=S)NC(=O)/C=C/c1ccco1 | 11.6 | HuH7 TTR inh=-;TTR up confirm=-
O=C(NNc1ccccc1F)c1ccccc1 | -
CCOc1cc2[nH]c(=S)n(CCCCC(=O)NCc3ccco3)c(=O)c2cc1OCC | -
CSc1ncccc1C(=O)OCC(=O)NCc1cccs1 | -
CC(C)CC(O)(CC(C)C)c1cn(C(=O)N(c2ccccc2)c2ccccc2)nn1 | -
COP1(=O)CCOCC[C@H](CC(C)C)NC(=O)[C@H](CC(C)C)N1 (stereo partly drawn) | -
O=C(CSc1ncccn1)N1CCN(Cc2ccccc2)CC1 | 15 | HuH7 TTR inh=-;TTR up confirm=-
CCC(C)NCCCCOc1cc(C)cc(C(C)C)c1 (stereo not drawn) | -
CN(C)S(=O)(=O)c1cccc(NC(=O)COC(=O)c2cn(-c3ccccc3)nc2-c2ccccc2)c1 | 15 | HuH7 TTR inh=-;TTR up confirm=-
Cc1cc(C(=O)N/N=C/C=C/c2ccccc2)n[nH]1 | -
C[C@H]1[C@H](N(Cc2ccccc2)Cc2ccccc2)CC[C@@]23CCCN2C(=O)CCC[C@@H]13 | -
COc1ccc(S(=O)(=O)N2CCCCCC2)cc1NC(=O)CN1C(=O)NC(C)(c2ccccc2)C1=O (stereo not drawn) | -
O=C(NNc1nc2ccccc2o1)c1ccccc1 | -
CN(C)C=Nc1nonc1-c1ccccc1 | 11 | HuH7 TTR inh=-;TTR up confirm=-
O=C(CNC(=O)c1ccccc1F)NCCc1ccc(Cl)cc1Cl | -
O=[N+]([O-])c1ccc(C=NN2CCNC2=S)o1 | 10.0 | HuH7 TTR inh=-;TTR up confirm=-
CCn1cnc2cc(NCc3cccc(OC)c3O)ccc21 | -
O=C(CSc1ncn[nH]1)Nc1cc(S(=O)(=O)N2CCCC2)ccc1Cl | -
COC(=O)[C@]12CCCCC=C1N(Cc1ccc(OC)cc1)C(=O)[C@@H]2CC(=O)NCCc1ccccc1OC | -
SMILES | TTR transcr act | others
CCC1(C)Cc2ccccc2C(=S)N1 (stereo not drawn) | 9.7 | HuH7 TTR inh=-;TTR up confirm=-
CCCC[C@H]1C2CC(OC(=O)Nc3cccc(Br)c3)C(C2)[C@H]2CCCCN21 (stereo partly drawn) | -
O=S1(=O)N[C@H](Cc2ccccc2)COc2cc(Br)ccc21 | -
Fc1ccc(Cn2cc(C(=S)N3CCOCC3)c3ccccc32)cc1 | -
CCC(Oc1ccccc1)C(=O)Nc1nnc(S(=O)(=O)N2CCCC2)s1 (stereo not drawn) | -
COC(=O)[C@]12C[C@H](CC(=O)N3CCCC3)C(=O)N(Cc3cccc4ccccc34)C1=C[C@H](C(C)C)O[C@@H]2C1CC1 | -
CCN1C(=O)N(c2cccc3ccccc23)C(C)=CC1(C)C | 28 | HuH7 TTR inh=-;TTR up confirm=-
C[C@H]1[C@@H](N(C)C)CC[C@@]23CCCN2C(=O)CCC[C@@H]13 | -
CC(C)(C)C(=O)Nc1nc(NC(=O)C(C)(C)C)nc(-c2ccccc2Cl)n1 | 10 | HuH7 TTR inh=-;TTR up confirm=-
CCOC(=O)c1c(S(=O)(=O)NC2CCN(C(=O)OCC)CC2)c(C)n(C)c1C | -
O=C(Nc1cccc(Cl)c1)OCCN1CCCC12CCC(c1ccccc1)CC2 (stereo not drawn) | -
CCOC(=O)c1cnc(-c2ccccc2)nc1N1CCOCC1 | -
Cc1c(-c2ccccc2Cl)nc2ccccc2c1C(=O)O | -
CCCOc1ccc(-c2cc(C(C)=O)c3n(c2=O)CCC3)cc1 | -
COc1cccc(S(=O)(=O)N(C)C[C@@H]2OCc3cnnn3CCCC(=O)N([C@@H](C)CO)C[C@@H]2C)c1 | -
COc1ccc(NC(=O)CCc2c(C)nn(-c3ccc(N4CCOCC4)nn3)c2C)cc1 | 12.5 | HuH7 TTR inh=-;TTR up confirm=-
O=C(CN1CCC(NC(=O)c2ccccc2Cl)CC1)NCc1ccccc1 | -
O=C1OCc2ccc(NC(=O)C3CC3)cc21 | 20.9 | HuH7 TTR inh=-;TTR up confirm=-
O=S1(=O)c2ccc(N3CC[C@@H](O)C3)cc2OCCCN1C1CC1 | -
COC(=O)[C@]12C[C@H](CC(=O)NCc3ccc(OC)c(OC)c3)C(=O)N(Cc3ccccc3)C1=C[C@H](COCc1ccccc1)O[C@@H]2C | -
